Assay results from the supplement of paper PMC11732987, “Enantioselective OTUD7B fragment discovery through chemoproteomics screening and high-throughput optimisation” (Communications Chemistry, 2025).

Legend:
Assay in all cases: log2 ratio of Biotin-Ahx-Ub-VS probe labelling (fragment/DMSO); higher = less target engagement (more negative = stronger competition), active = hit call of the paper (q ≤ 0.05, log2 ratio ≤ -1)
Conditions in all cases: compound concentration: 200 uM; treatment time: 3 h
OTUD6B = target: T1, OTUD6B (UniProt Q8N6M0)
T1 sequence (whole entry): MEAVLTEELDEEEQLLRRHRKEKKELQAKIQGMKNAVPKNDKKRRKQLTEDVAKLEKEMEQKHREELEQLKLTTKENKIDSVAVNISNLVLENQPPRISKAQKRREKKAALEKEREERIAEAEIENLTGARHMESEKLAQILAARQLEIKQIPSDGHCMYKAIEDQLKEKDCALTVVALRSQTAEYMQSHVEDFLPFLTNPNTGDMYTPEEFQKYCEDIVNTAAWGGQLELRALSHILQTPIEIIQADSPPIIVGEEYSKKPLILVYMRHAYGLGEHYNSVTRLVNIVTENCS
Procedure, shortened: (§1)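 Fragment (200 µM) or vehicle was incubated for 3 h with triplicate HEK293T lysate samples of 495 µg, which were then treated with Biotin-Ahx-Ub-VS at 0.5 µM final for 1 h. Labelled DUBs were enriched on NeutrAvidin, digested with LysC and trypsin, and analysed by diaPASEF LC-MS/MS. Values are average log2 fragment/vehicle ratios from an unpaired t-test on global-median-normalised Spectronaut label-free quantities, using proteins with ≥2 unique peptides.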

OTUD7B = target: T2, OTUD7B (UniProt Q6GQQ9)
T2 sequence (whole entry): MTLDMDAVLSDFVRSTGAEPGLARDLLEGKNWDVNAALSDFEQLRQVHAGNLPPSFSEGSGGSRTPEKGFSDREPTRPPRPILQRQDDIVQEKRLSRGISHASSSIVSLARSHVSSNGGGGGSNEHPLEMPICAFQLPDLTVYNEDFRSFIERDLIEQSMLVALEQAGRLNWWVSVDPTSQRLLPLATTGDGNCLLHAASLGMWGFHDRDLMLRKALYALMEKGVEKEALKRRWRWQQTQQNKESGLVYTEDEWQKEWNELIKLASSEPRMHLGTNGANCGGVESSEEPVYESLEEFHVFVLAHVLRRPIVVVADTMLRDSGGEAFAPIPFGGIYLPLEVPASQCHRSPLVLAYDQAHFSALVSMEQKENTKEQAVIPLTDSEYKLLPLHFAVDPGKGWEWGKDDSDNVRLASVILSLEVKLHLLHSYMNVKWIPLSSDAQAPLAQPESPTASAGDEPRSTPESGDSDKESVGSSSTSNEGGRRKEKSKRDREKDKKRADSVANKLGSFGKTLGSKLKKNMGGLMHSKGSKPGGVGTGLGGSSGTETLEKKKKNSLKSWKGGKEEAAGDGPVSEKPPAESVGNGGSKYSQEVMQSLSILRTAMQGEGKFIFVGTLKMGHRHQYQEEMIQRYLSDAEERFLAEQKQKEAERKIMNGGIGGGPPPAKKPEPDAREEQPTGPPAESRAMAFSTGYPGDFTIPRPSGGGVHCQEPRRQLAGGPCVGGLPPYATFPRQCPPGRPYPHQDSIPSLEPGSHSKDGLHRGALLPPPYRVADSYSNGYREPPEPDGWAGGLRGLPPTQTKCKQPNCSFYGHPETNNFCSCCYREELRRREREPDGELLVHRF
Procedure, shortened: as §1

PRPF8 = PRPF8 (UniProt Q6P2Q9)
Procedure, shortened: as §1

PSMD7 = target: T3, PSMD7 (UniProt P51665)
T3 sequence (whole entry): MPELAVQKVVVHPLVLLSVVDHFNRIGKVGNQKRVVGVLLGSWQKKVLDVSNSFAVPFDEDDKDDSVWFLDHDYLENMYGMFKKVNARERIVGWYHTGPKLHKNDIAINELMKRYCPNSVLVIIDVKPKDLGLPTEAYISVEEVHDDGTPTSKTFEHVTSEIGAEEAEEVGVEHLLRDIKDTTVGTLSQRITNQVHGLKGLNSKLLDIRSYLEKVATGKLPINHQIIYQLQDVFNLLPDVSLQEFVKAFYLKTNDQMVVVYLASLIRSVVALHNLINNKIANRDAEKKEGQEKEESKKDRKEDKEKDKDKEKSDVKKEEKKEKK
Procedure, shortened: as §1

UCHL1 = UCHL1 (UniProt P09936)
Procedure, shortened: as §1

UCHL3 = target: T4, UCHL3 (UniProt P15374)
T4 sequence (whole entry): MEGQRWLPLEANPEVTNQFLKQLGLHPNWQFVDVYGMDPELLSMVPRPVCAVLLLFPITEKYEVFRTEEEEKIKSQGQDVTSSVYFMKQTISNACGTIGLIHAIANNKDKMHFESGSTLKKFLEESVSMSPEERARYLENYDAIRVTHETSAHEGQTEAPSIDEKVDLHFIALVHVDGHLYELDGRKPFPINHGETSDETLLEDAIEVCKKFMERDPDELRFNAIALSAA
Procedure, shortened: as §1

UCHL5 = target: T5, UCHL5 (UniProt Q9Y5K5)
T5 sequence (whole entry): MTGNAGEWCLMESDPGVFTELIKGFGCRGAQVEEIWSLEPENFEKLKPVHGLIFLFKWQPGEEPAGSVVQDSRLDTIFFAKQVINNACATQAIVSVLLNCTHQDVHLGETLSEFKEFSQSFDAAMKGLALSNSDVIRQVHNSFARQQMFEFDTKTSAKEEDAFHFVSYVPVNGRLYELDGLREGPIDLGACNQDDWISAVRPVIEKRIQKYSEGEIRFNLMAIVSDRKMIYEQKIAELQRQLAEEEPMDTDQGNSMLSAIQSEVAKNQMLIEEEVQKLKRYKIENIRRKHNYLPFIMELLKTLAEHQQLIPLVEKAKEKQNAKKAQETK
Procedure, shortened: as §1

USP10 = USP10 (UniProt Q14694)
Procedure, shortened: as §1

USP15 = target: T6, USP15 (UniProt Q9Y4E8)
T6 sequence (whole entry): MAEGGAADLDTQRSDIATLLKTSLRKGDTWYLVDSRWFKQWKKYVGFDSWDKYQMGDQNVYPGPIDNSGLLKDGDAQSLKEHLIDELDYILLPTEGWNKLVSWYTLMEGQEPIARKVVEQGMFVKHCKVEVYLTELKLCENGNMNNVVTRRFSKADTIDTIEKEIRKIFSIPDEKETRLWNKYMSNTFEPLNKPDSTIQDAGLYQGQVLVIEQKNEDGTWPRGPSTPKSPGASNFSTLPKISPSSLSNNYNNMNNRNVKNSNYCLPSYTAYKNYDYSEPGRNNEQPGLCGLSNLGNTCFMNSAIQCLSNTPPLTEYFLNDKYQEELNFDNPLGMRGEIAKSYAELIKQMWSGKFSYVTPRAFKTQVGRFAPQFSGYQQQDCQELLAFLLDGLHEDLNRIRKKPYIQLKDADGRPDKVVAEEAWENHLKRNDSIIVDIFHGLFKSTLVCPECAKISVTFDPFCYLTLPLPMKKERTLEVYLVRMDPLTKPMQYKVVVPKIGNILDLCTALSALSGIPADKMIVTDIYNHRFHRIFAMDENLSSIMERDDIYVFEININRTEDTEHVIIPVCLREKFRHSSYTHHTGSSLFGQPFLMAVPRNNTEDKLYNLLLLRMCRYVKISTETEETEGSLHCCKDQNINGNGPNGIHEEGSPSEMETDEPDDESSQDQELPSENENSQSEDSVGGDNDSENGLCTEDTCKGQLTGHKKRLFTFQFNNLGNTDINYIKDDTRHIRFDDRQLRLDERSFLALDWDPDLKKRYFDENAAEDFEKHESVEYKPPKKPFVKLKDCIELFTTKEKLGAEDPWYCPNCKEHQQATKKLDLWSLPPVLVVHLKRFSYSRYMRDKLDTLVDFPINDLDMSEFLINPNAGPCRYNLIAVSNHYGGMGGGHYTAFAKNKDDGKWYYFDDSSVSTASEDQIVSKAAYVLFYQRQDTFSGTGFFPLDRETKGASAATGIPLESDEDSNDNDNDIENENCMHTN
Procedure, shortened: as §1

USP16 = USP16 (UniProt Q9Y5T5)
Procedure, shortened: as §1

Measured: log2 ratio of Biotin-Ahx-Ub-VS probe labelling

UCHL1, sequence (P09936 whole entry, looked up): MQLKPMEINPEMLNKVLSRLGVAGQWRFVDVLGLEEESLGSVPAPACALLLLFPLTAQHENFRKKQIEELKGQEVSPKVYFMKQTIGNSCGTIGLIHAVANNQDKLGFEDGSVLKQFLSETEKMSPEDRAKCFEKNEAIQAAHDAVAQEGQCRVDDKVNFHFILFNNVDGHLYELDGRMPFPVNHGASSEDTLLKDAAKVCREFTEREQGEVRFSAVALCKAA
USP16, sequence (Q9Y5T5 whole entry, looked up): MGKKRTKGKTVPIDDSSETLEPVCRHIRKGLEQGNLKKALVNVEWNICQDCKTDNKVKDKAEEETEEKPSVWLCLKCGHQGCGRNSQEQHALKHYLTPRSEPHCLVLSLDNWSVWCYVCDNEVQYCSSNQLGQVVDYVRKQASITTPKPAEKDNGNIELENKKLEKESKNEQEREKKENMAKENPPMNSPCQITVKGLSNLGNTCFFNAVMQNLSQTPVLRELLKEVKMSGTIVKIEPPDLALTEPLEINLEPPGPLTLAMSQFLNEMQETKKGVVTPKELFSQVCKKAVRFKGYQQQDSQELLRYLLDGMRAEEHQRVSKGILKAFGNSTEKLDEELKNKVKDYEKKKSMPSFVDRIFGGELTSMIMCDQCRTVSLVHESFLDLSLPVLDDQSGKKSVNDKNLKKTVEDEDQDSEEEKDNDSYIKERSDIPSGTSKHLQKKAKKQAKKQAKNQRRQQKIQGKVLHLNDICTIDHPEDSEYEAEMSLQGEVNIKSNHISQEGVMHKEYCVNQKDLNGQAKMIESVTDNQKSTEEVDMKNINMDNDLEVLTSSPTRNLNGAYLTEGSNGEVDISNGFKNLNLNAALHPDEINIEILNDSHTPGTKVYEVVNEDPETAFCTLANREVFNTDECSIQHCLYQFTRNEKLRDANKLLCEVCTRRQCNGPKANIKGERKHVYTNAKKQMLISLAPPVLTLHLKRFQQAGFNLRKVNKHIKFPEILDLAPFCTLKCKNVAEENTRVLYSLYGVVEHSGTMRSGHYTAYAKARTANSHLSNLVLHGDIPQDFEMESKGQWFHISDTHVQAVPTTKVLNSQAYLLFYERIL
USP10, sequence (Q14694 whole entry): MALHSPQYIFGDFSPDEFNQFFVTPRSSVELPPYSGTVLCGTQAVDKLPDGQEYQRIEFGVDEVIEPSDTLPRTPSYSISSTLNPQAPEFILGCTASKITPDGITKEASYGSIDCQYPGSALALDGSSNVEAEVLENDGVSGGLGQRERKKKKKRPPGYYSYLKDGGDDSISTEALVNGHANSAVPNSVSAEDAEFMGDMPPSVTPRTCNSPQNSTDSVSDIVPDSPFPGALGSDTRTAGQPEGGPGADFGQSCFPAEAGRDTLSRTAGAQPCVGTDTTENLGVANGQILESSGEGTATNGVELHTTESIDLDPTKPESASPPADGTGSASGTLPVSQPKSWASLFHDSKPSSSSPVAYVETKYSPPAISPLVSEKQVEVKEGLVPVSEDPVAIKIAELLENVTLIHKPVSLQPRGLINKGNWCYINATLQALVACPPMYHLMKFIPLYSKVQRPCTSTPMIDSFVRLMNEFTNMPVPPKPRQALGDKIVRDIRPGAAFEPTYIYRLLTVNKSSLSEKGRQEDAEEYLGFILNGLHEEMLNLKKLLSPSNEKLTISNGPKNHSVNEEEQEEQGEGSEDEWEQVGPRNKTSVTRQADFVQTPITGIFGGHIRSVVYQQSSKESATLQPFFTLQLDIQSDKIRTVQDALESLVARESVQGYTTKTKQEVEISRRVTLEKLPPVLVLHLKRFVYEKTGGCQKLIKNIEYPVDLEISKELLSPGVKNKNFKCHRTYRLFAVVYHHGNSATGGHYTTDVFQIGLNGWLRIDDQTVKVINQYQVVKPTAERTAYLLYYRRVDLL

C[C@@H](NC(=O)CCl)c1cccc(C#N)c1
inactive: OTUD6B -0.0614 | PRPF8 0.0368 | PSMD7 -0.233 | UCHL3 0.359 | UCHL5 -0.189 | USP10 -0.103 | USP15 -0.222 | USP16 0.0341
active: OTUD7B -1.42 | UCHL1 -1.24
